697 NFkB inh = inhibitors of PMA/ionomycin-induced NF-kB reporter, 697 cells, primary screen, B-cell NF-kB inhibitor project, cell-based, luminescence, uHTS; 0.33% of 330,000 active; 697 B-cell NF-kB luciferase reporter, 16 h; inhibition, % at 4 µM; in the data active = inhibition above about 35%
Jurkat NFkB inh = inhibitors of induced NF-kB luciferase reporter, primary screen, TCR NF-kB activation inhibitor project, cell-based, luminescence, uHTS; 0.53% of 330,000 active; inhibition, % at 4 µM; Jurkat, PMA/ionomycin-induced NF-kB luciferase reporter; AID 435003, 2010; in the data active = inhibition above about 50%
Gli-Sufu block = Gli-Sufu pathway antagonists, primary screen, luciferase luminescence, Sufu-KO-LIGHT cells, uHTS; Sufu-KO-LIGHT fibroblasts, Gli luciferase reporter luminescence; inhibition, % at 5 µM; 0.74% of 340,000 active; AID 588413, 2011;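 active = inhibition above about 55%, limit read from the data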
TAG inh = inhibitors of triacylglycerol accumulation, primary screen, cell-based, uHTS, fluorescence, H9c2 | H9c2 cells, Nile Red lipid (TAG) fluorescence; cells loaded with 200 µM oleic acid | inhibition, % at 12.5 µM | 0.66% of 230,000 active;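 active = pattern-corrected inhibition of lipid staining of at least 50% with the nuclear-stain viability signal not falling by more than 50%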
H9c2 protect = cardioprotection against H2O2-induced cell death, primary screen, uHTS, H9c2 cells, ATPLite luminescence | H9c2 cardiomyocytes, H2O2 injury protection, 2 h | 0.63% of 360,000 active | protection from H2O2 cell death, % at 20 µM;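 active = compounds giving at least 50% protection of heart cells from peroxide-induced death in the single-dose screen, raw or plate-pattern-corrected value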
NR2F2 inh = NR2F2 transcriptional activity inhibitors, primary screen, cell-based, luciferase reporter, HEK293T, luminescence | 0.7% of 370,000 active | inhibition, % at 8.6 µM | AID 686940, 2013 | HEK293T NGFI-A luciferase reporter | COUP transcription factor 2 (Homo sapiens), P24468;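 active = inhibition above a per-plate cutoff, mean inhibition of test wells between control levels plus 3 SD, cut at about 38% in these data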;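 note: cells cotransfected with COUP-TFII expression vector driving the NGFI-A reporter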
Target sequence (P24468 whole entry, looked up): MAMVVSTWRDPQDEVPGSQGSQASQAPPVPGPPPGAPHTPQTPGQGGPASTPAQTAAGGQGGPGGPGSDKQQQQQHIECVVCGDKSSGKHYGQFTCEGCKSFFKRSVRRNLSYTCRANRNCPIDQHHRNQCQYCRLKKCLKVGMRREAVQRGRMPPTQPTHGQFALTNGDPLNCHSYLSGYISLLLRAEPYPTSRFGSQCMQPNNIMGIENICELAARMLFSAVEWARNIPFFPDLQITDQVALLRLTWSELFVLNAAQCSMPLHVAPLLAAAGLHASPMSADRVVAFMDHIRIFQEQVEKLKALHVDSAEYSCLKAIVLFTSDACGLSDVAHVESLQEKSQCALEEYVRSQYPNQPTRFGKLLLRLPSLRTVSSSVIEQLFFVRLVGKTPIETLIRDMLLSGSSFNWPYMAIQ
TAG conf = triacylglycerol accumulation inhibitors, retest, confirmation, cell-based, single concentration, Nile Red fluorescence, H9c2 | shares compounds with TAG inh | H9c2 lipid accumulation; cells loaded with 200 µM oleic acid | inhibition, % at 12.5 µM | 71% of 990 active;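 active = mean inhibition across replicates of 40% or more; inactive = mean inhibition below 40%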
Hits are given with their value; . = inactive; / = no result shown. Rows were chosen to be rich in hits. Some 2.6% of all compounds tested hit in one or more screens of this group.

SMILES	697 NFkB inh	Jurkat NFkB inh	Gli-Sufu block	TAG inh	H9c2 protect	NR2F2 inh	TAG conf
COC(=O)C1=C(C)N(Cc2ccccc2)C(=NCc2ccc(OC)cc2)N[C@H]1c1ccccc1	.	.	.	56.3	.	.	.
COC(=O)[C@@]1(Cc2ccccc2)[C@H]2C(=O)N(Cc3ccccc3)C(=O)[C@H]2[C@H]2CN=C(SCc3ccc(Cl)cc3)N21	.	/	.	51.1	.	.	70.9
CCCc1[nH]n(-c2ccc([N+](=O)[O-])cc2)c(=O)c1C=NCCc1c[nH]c2ccccc12	.	.	.	63.1	.	.	64.9
COC(=O)C1=C(C)NC2=C(C(=O)CC(c3cccs3)C2)C1c1ccsc1 (stereo not drawn)	/	/	.	.	.	.	/
O=C(Nc1cccc(-c2csc(Nc3cccc(C(F)(F)F)c3)n2)c1)c1cc([N+](=O)[O-])cc(C(F)(F)F)c1	.	.	.	58	.	.	56
CCOC(=O)[C@]12CCCCC/C=C\1N(CCc1ccc(Cl)cc1)C(=O)[C@H]2CC(=O)NCCc1ccccc1OC	/	/	/	/	/	.	/
O=C(CN(Cc1ccco1)C(=O)c1cccc(Cl)c1)Nc1c(Cl)cc(Cl)cc1Cl	.	.	.	53.3	.	.	.
CCCCNC(=O)CSc1nc2ccc(Nc3nc(N4CCOCC4)nc(N4CCOCC4)n3)cc2s1	.	.	.	57	.	.	.
CCCC[C@@H]1C(=O)N2N=Cc3cscc3[C@H]2N2N=Cc3cscc3[C@@H]12	/	/	/	/	/	.	/
CCC1=Nc2cc(C(=O)N3CCCCC3)ccc2Sc2ccc(C)cc21	.	.	.	/	.	.	/
COc1cc(C#Cc2c(-c3cncn3C)n(C)c3ccc(-c4cc(OC)c(OC)c(OC)c4)cc23)cc(OC)c1	.	.	.	61	.	.	77
COC(=O)[C@]12C[C@H](CC(=O)N3CCOCC3)C(=O)N(Cc3ccco3)C1=C[C@H](C(C)(C)C)O[C@@H]2C	/	/	/	/	/	.	/
COc1cccc(-c2nnc(SCC(=O)Nc3cc(C)ccc3OC)n2N)c1	.	.	.	53.2	.	.	.
COc1ccc2c(C)cc(=O)oc2c1	/	/	.	.	.	.	/
c1cc2c(cc1Oc1nc(N3CCOCC3)nc(N3CCOCC3)n1)OCO2	.	.	.	59.2	.	.	.
CC(=O)/C(N=Nc1cc(C)ccc1O)=C(\C)O	.	.	.	/	.	.	/
Nc1nc2c(ncn2[C@@H]2O[C@H](C(=O)N[C@@H](Cc3ccccc3)C(=O)NCc3ccc4c(c3)OCO4)[C@@H](O)[C@H]2O)c(=O)[nH]1	/	/	/	/	/	.	/
O=C(Cn1[nH]c(=O)c2ccccc2c1=O)OCC(=O)c1ccc(F)cc1	.	.	.	.	.	.	/
Brc1ccc(-c2csc(NNC3=NCCCCC3)n2)cc1	.	.	.	130.5	.	.	129.3
O=C(CCCC(=O)N/N=C\c1ccccn1)N/N=C\c1ccccn1	.	.	.	/	.	.	/
CN(CC(=O)Nc1ccc(F)cc1)C(=O)c1cccc(S(=O)(=O)N2CCN(c3ccccc3)CC2)c1	.	.	.	.	.	.	/
COc1ccc(C[C@H]2CN3C(=NC[C@@H]3Cc3ccc(O)cc3)N2CCNC(=O)c2ccc(C)c(Br)c2)cc1	.	.	.	62	.	.	49
O=C1N(CCCO)CCC12CCCCC2	/	/	/	/	/	.	/
COC(=O)c1ccc2c(C(C)c3ccccc3O)c[nH]c2c1 (stereo not drawn)	/	/	/	/	/	.	/
CC1(C)CC(=O)C2=C(C1)NC(SCC(=O)Nc1ccccc1)=C(C#N)C21CCCCC1	.	.	.	58.5	.	.	.
SMILES	697 NFkB inh	Jurkat NFkB inh	Gli-Sufu block	TAG inh	H9c2 protect	NR2F2 inh	TAG conf
COCc1cc(N2CCNC[C@H]2C)ccc1N1C[C@@H](C)O[C@@H](C)C1	/	/	/	/	/	.	/
CC(=O)c1ccc(NCCCN2CCC(C(O)(c3ccccc3)c3ccccc3)CC2)cc1	/	/	/	/	/	.	/
Cc1csc(=O)n1CCC(=O)OCC(=O)c1c(N)n(CC(C)C)c(=O)n(C)c1=O	.	.	.	.	.	.	/
COc1cc2c(cc1NC(=O)Nc1cccc(C)c1)oc1ccccc12	.	.	.	50.5	.	.	.
COc1ccc(C(=O)/C=C(\Nc2ccc(F)cc2)c2ccc(OC)cc2OC)c(OC)c1	/	/	/	/	/	.	/
CC(C)Cc1nc2sc3c(NCc4ccco4)ncnc3c2c2c1COC(C)(C)C2	.	.	.	53.6	.	.	47.1
COc1cc(C(=O)OC(C)C(=O)Nc2ccc3c(c2)OCO3)ccc1OCc1c(C)noc1C (stereo not drawn)	.	.	.	.	.	.	/
COc1cccc(NC(=O)N2CCc3nc(Nc4ccc(C(C)C)cc4)ncc3C2)c1	/	/	/	70.6	.	.	83.4
Cc1ccccc1NC(=O)COC(=O)C1=COCCO1	.	.	.	.	.	.	/
Nc1ccc(Oc2c(Cl)cccc2Cl)nc1	.	.	.	.	.	.	/
Cc1ccc(NC(CC(=O)c2ccccc2)c2ccc(F)cc2)cc1 (stereo not drawn)	.	.	.	/	.	.	/
CC(C)(C)OC(=O)[C@H](Cc1ccccc1)NC(=O)c1ncn2c1c(=O)[nH]c1ccc(Br)cc12	/	/	/	64.8	.	.	77.0
COc1ccc(Nc2cccc3ccccc23)cc1	.	.	.	64.9	.	.	.
CSc1ccc2c(c1)N(CCC1CCCCN1C)c1ccccc1S2 (stereo not drawn)	.	.	.	85.1	.	.	59.4
CSc1nc(N(C)NC(=O)c2ccccc2)c2ccccc2n1	.	.	.	57.0	.	.	61.5
CCN(CC)CCNc1nc2cc(OC)c(OC)cc2c2nc(-c3ccccc3)nn12	.	.	.	64	.	.	46
COc1ccc(C(C(=O)NC(C)(C)C)N(Cc2cccs2)C(=O)CCC(=O)Nc2cc(C)on2)cc1 (stereo not drawn)	.	.	.	70	.	.	49
COc1cccc(Nc2nnc(SCc3cc([N+](=O)[O-])cc4c3OCOC4)s2)c1	.	.	.	52.7	.	.	42.1
CCCCNC(=O)NS(=O)(=O)c1ccc(NC(=O)CSc2nnc(-c3cccs3)n2-c2ccc(OC)cc2)cc1	/	/	/	/	/	.	/

Bioassay records as filed in PubChem BioAssay.
